The source made the active and inactive calls.

Experimental findings from PubChem BioAssay are described below.

In one assay the target is Albumin (Bos taurus) (UniProt P02769). Briefly: compounds binding labelled BSA control protein – biochemical, small-molecule microarray, Alexa647 label, 635/667 nm fluorescence, artefact control for SMM control protein annotation, profiling panel (AID 1118).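 Further: score merges 667 nm emission intensity and signal-to-noise per printed compound spot.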 The note with it: BSA-A647 binding, fluorescence 635 nm, higher = more signal.
Chain of Albumin (Bos taurus) (P02769 whole entry, looked up): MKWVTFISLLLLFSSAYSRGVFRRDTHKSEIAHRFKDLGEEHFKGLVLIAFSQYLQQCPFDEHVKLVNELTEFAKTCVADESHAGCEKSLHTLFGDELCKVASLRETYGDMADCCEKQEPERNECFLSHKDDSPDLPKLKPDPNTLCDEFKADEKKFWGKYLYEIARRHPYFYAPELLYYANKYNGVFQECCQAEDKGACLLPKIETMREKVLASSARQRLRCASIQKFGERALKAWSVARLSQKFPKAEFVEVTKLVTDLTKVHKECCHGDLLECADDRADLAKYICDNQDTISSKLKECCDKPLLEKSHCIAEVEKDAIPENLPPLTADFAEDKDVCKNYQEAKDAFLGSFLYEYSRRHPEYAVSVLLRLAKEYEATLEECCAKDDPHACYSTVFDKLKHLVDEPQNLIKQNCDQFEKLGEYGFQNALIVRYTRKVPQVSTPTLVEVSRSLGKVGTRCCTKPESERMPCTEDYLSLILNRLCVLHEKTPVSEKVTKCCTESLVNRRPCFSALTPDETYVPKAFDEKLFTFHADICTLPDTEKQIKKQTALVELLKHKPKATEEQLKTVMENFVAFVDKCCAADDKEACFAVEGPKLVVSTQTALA
Assay [1] can be described thus: probe aXIP binding to arrayed compounds – biochemical, NeuroSMM set, 635/667 nm fluorescence, primary screen (AID 1119).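 Further: probe is the protein aXip251-270 applied at 1 µg/mL to compound-printed slides; binding of probe to printed compounds measured as 667 nm fluorescence plus signal to noise.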 To be noted: small-molecule microarray, higher = more signal, called active from +8 up or from −8 down.
Assay [2] in a line: probe aNOTCH3 binding on compound microarray – biochemical, small-molecule microarray, 635/667 nm fluorescence, primary screen (AID 1120).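 Further: probe is a biotin-tagged antibody raised against NOTCH3 rather than NOTCH3 protein; score merges spot fluorescence near 667 nm with spot signal to noise.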 To be noted: higher = more signal.
Assay [3] can be described thus: probe aNOTCH2 binding on compound microarray – biochemical, small-molecule microarray, 635/667 nm fluorescence, primary screen (AID 1121).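 Further: score merges feature fluorescence read at 667 nm with its signal to noise.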 To be noted: higher = more signal.
The target of assay [4] is Carbonic anhydrase 2 (Homo sapiens) (UniProt P00918). In words: compounds binding carbonic anhydrase 2 – biochemical, small-molecule microarray, Alexa647-labelled CAII, profiling panel (AID 1122). To be noted: CAII-A647 binding fluorescence, higher = more signal.
The nature of assay [5]: COS7 lysate on small-molecule microarray, probe aHis, 635 nm (AID 1123).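 Further: z-score combines 667nm fluorescence intensity with signal-to-noise per printed compound spot.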 To be noted: COS7 cell lysate, fluorescence, higher = more signal.
Assay [6] is described as follows: probe aLAP1 signal on lysate-treated microarray – cell lysate, small-molecule microarray, COS7 lysate, primary screen (AID 1124).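 Further: lysate comes from COS7 cells expressing LAP1 and is applied at 0.3 µg/mL; score merges spot fluorescence near 667 nm with signal-to-noise over triplicate slides.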 The note with it: probe aLAP1, fluorescence, higher = more signal.
The next assay has as its system Sam68 (KHDRBS1). In words: compounds binding KHDRBS1 protein – biochemical, small-molecule microarray, 635 nm fluorescence, primary screen (AID 1125).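 Further: score merges 667 nm channel intensity with signal to noise over triplicate slides.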 The note with it: higher = more signal.
Assay [7] relates to Chordin-like protein 2 (CHRDL2). Briefly: compounds binding chordin-like 2 – biochemical, small-molecule microarray, 635 nm fluorescence, primary screen (AID 1126).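 Further: printed compound slides probed with Chrdl2 protein at 4 µg/mL for 1 h at 4 C; score merges 667 nm emission intensity with signal to noise over three replicate slides.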 To be noted: fluorescence 635 nm, higher = more signal.
Assay [8] addresses Concanavalin-A (Canavalia ensiformis) (UniProt P02866). Briefly: compounds binding concanavalin A lectin – biochemical, small-molecule microarray, Alexa647 label, 635 nm, artefact control for SMM control protein annotation, primary screen (AID 1127).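 Further: z combines 667 nm emission intensity with signal-to-noise across three replicate slides.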 The note with it: ConA-A647 binding fluorescence, higher = more signal.

Chain of Concanavalin-A (Canavalia ensiformis) (P02866 whole entry, looked up): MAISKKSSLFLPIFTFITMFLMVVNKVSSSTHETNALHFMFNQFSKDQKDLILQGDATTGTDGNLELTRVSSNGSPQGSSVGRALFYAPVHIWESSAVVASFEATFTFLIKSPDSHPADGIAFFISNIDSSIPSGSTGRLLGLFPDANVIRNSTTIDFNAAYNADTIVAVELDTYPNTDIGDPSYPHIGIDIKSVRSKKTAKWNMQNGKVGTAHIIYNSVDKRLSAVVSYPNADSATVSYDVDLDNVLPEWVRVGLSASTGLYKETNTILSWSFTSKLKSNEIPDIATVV

Take `C=CC[C@@]12N=C(c3ccc(OCCCO)cc3)O[C@@H]1c1ccccc1N(C)C2=O`: the composite z-score was -0.16 with Albumin (Bos taurus); 0.0637 in assay [2]; -0.0374 in assay [3]; 0.655 in assay [4]; 2.67 in [5]; 0.319 in assay [6]. Moreover, the composite z-score with Sam68 (KHDRBS1) was determined as 1.22; in [7], 0.718; in [8], 0.838. Moreover, the composite Z-score in assay [1] was -0.419 (inactive).
Turning to `O=C1C[C@@](C(=O)NCC(F)(F)F)(c2ccc([N+](=O)[O-])cc2)[C@@H](c2ccc(CO)cc2I)N1C1CCCCC1`, the composite z-score in the assay with Albumin (Bos taurus) is 0.365; in assay [2], 0.03; in assay [3], -0.0394; in assay [4] it was 0.437; in assay [5], 2.22; in assay [6], -0.0164. Also, the composite z-score with Sam68 (KHDRBS1) amounted to 1.23; in [7] it was 0.189; in assay [8], 0.676. In assay [1], the composite Z-score is 0.004 (inactive).
As to `Cc1ccccc1C(O)C1C=CC2C(=O)N(c3ccccc3)C(=O)C2N1Nc1ccc(C(C)C)cc1` (stereo not given), the composite z-score in the assay with Albumin (Bos taurus) was 0.868; in assay [2], 0.344; in assay [3] it was -0.0983; in assay [4], 0.304; in assay [5], 2.1; in [6], 0.68. Besides, the values for the composite z-score (in the assay with Sam68 (KHDRBS1); in [7]; in assay [8]) were 1.15, -0.219 and 1.15, respectively. Also, in assay [1], the composite Z-score was 0.403 (inactive).
Consider `COC(=O)[C@H](Cc1ccccc1)N1CC2=C[C@@H](C3CC3)n3c(=O)n(C)c(=O)n3[C@H]2[C@@H]1[C@@H](O)Cc1ccccc1`, for which the composite z-score in the assay with Albumin (Bos taurus) was 0.503; in assay [2] it was 0.0562; in [3], -0.115; in assay [4] it was 0.298; in assay [5], 0.653; in assay [6], 0.0511. The composite z-score in the assay with Sam68 (KHDRBS1) came out at 1.18; in assay [7], 0.162; in assay [8] it was 0.658. Further, the composite Z-score in assay [1] was 0.133 (inactive).
In the case of `CCCC#C[Si](O[C@H](CC)c1cn(Cc2cccc(Cl)c2)nn1)(C(C)C)C(C)C`, the composite z-score in the assay with Albumin (Bos taurus) is 0.697; in [2], 0.0715; in [3], -0.179; in [4], 0.182; in assay [5], 1.03; in assay [6], 0.249. The composite z-score was 1.18 in the assay with Sam68 (KHDRBS1), 0.103 in assay [7] and 0.7 in assay [8]. In addition, in assay [1], the composite Z-score was -0.014 (inactive).
Regarding `C=CCOC(=O)[C@@H]1[C@H]2C(=O)O[C@H](c3ccccc3)[C@H](c3ccccc3)N2[C@H](c2ccc(OCCOC(=O)[C@@H]3C[C@@H]4C(=O)NCC(=O)N4[C@@H]3c3ccc(O)cc3)cc2)[C@@]12C(=O)Nc1ccc(I)cc12`, the composite z-score in the assay with Albumin (Bos taurus) is 0.471; in [2], -0.0879; in assay [3], -0.108; in assay [4], 0.617; in assay [5], 1.04; in [6] it was -0.143. In addition, the figures for the composite z-score (with Sam68 (KHDRBS1); in assay [7]; in assay [8]) were 1.31, 1.03 and 1.19, respectively. For the same compound, in [1], the composite Z-score was -0.666 (inactive).
With `C=C[C@H](CO[Si](CC)(CC)CC)N(Cc1ccc(OC(C)=O)c(OC)c1)S(=O)(=O)c1ccc(Br)cc1`, the composite z-score with Albumin (Bos taurus) amounted to 0.848; in assay [2], 0.295; in [3], 0.0727; in assay [4] it was 0.56; in assay [5], 1.33; in assay [6] it was 0.897. For the same compound, the composite z-score was 1.29 in the assay on Sam68 (KHDRBS1), 1.31 in assay [7] and 1.13 in assay [8]. The composite Z-score in assay [1] is 0.646 (inactive).
For `CCOC(=O)C[C@H]1[C@H](OC(=O)c2cc3ccccc3oc2=O)[C@@H](NC(=O)c2ccccc2)c2cc(OCCCO)ccc2N1C(=O)c1ccc2ccccc2n1`, the composite z-score is -0.117 with Albumin (Bos taurus); 0.0496 in [2]; 0.655 in assay [3]; 0.515 in [4]; 0.922 in assay [5]; 0.0418 in [6]. For the same compound, the results for the composite z-score (in the assay with Sam68 (KHDRBS1); in assay [7]; in assay [8]) were 0.845, 0.651 and 0.821, respectively. Moreover, the composite Z-score in assay [1] was 0.315 (inactive).
On to `COc1cc(C(O)C2C=CC3C(=O)NC(=O)C3N2Nc2ccccn2)cc(OC)c1OC` (stereo not given), for which the composite z-score is 0.354 with Albumin (Bos taurus); -0.108 in [2]; 0.0339 in assay [3]; 0.749 in [4]; 2.43 in [5]; -0.0653 in [6]. The composite z-score with Sam68 (KHDRBS1) amounted to 0.466; in assay [7], 0.361; in assay [8], 0.585. In [1], the composite Z-score is 0.183 (inactive).
`COc1cc2c(cc1OC)CN(C(=O)[C@@H]1[C@H]3C(=O)O[C@H](c4ccccc4)[C@H](c4ccccc4)N3[C@H](c3ccc(O)cc3)[C@@]13C(=O)Nc1ccccc13)CC2`: the composite z-score with Albumin (Bos taurus) is 0.551; in assay [2], -0.0647; in [3] it was -0.117; in [4], 0.622; in assay [5] it was 1.74; in assay [6], 0.169. The figures for the composite z-score (in the assay on Sam68 (KHDRBS1); in [7]; in assay [8]) were 0.751, 0.257 and 1.13, respectively. Further, in assay [1], the composite Z-score is 0.799 (inactive).
Consider `COCCOC(=O)N1C(=O)[C@@]2(c3cc(C#CCNC(N)=O)ccc31)[C@H](C(=O)N1CCN(c3ncccn3)CC1)[C@H]1C(=O)O[C@H](c3ccccc3)[C@H](c3ccccc3)N1[C@@H]2c1ccc(OCCO)cc1`, for which the composite z-score with Albumin (Bos taurus) is 0.521; in assay [2], 0.185; in [3] it was -0.108; in assay [4], 0.193; in assay [5], 1.48; in assay [6], 0.437. For the same compound, the composite z-score in the assay on Sam68 (KHDRBS1) was 1.29; in assay [7], 0.0879; in [8], 1. In addition, the composite Z-score in assay [1] was 0.242 (inactive).
Turning to `CC(C)C(O)C1C=CC2C(=O)NC(=O)C2N1Nc1ccc(Cl)cc1Cl` (stereo not given), the composite z-score in the assay with Albumin (Bos taurus) was 0.523; in assay [2] it was -0.0414; in assay [3], -0.0659; in assay [4] it was 0.751; in [5], 1.78; in assay [6], 1.33. Moreover, the composite z-score in the assay on Sam68 (KHDRBS1) was 0.531; in [7] it was -0.827; in assay [8], -0.478. The composite Z-score in assay [1] was 0.449 (inactive).
